Source: PubChem (several laboratories)
Hsp90 block – tumor Hsp90 inhibitors, primary screen, cell lysate, fluorescence polarization, NCI-N417 lysate. Heat shock protein HSP 90-alpha (Homo sapiens), P07900. Cy3B-geldanamycin FP displacement. inhibition, % at 30 µM. 0.35% of 64,000 active. AID 429, 2006;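 active = inhibition above 50%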;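 also: 0% = tracer plus lysate wells and 100% = tracer alone without lysate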
Cdc25B inh – inhibitors of Cdc25B phosphatase catalytic domain, primary screen, biochemical, OMFP fluorescence; recombinant Cdc25B, OMFP fluorescence Ex485/Em525; inhibition, %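 (compounds tested at 10 µM final in the well)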; M-phase inducer phosphatase 2 (Homo sapiens), P30305; 0.1% of 65,000 active; in the data active = inhibition above about 50%
DUSP1 inh – MKP-1 phosphatase inhibitors, primary screen, biochemical, in vitro; Dual specificity protein phosphatase 1 (Homo sapiens), P28562; AID 374, 2006; recombinant MKP-1, OMFP hydrolysis fluorescence; 0.15% of 65,000 active; inhibition, %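 (compounds tested at a single concentration somewhere between 10 and 100 µM)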;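 active = inhibition above about 50%, limit read from the data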;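 also: 0% = DMSO max control wells and 100% = wells with enzyme stopped by NaOH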
Target sequence (P28562 whole entry, looked up): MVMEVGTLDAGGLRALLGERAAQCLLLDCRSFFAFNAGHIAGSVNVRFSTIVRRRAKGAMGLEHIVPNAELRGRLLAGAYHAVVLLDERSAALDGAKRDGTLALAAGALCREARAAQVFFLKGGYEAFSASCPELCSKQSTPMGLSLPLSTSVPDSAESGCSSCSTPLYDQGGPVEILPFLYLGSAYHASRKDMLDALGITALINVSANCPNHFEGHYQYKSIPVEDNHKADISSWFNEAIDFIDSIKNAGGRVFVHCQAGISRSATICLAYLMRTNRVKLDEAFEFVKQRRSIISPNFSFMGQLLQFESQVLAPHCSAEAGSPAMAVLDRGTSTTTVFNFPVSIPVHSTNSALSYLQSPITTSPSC
A340 absorber – compound light absorbance at 340 nm, profiling panel, artefact control, biochemical, MLSMR library, data from PS, PMK, MK assays; compound absorbance at 340 nm, fold over control; fold change at 10 µM; 65,000 tested, under 10 active; AID 708, 2007;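 active = at 10 µM dose, initial 340 nm absorbance at least 2 fold that of control wells; inactive = change under 2 fold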;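 also: initial absorbance extrapolated from kinetic A340 decline of NADH oxidation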
NADH coupling – inhibitors of PK/LDH coupling enzymes, profiling panel, artefact control, biochemical, MLSMR library. 0.02% of 65,000 active. IC50, µM (titrated, usually from 10 µM), for inactives: at the highest dose inhibition. coupled PK/LDH NADH assays, four targets. AID 774, 2007;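 active = single-dose screening hits from any of four coupled enzyme assays that gave an IC50 when retested across doses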;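 also: the DPM-DC format reads NADH fluorescence rather than 340 nm absorbance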
Autofluor 339 – intrinsic fluorescence of library compounds, ex339/em460 – biochemical, MLSMR library, data from DPM-DC assay, artefact control, profiling panel; compound autofluorescence, ex339/em460 nm, NADH buffer; stronger effect = higher value; 1 = no-compound wells, NADH background; fluorescence fold increase at 10 µM; 5.5% of 65,000 active; AID 709, 2007;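 active = at 10 µM, mean starting fluorescence two-fold or more over control wells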;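 also: signal is the first read of a kinetic run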
An asterisk follows results filed as active; . = no result given. Shown are actives, neighbours in structure and some others; about 5.7% of the full set was active somewhere.

SMILES	Hsp90 block	Cdc25B inh	DUSP1 inh	A340 absorber	NADH coupling	Autofluor 339
CCN1C(=O)C(O)(C2COC(C)(C)CC2=O)c2cc(Br)ccc21 (configuration not stated)	-6	-12	-2	1	2%	1.1
CNc1nc2sc3c(c2c(=O)n1C)CC(C)(C)SC3	-2	4	19	1	5%	2.2*
COc1ccc(N2CCN(C(=O)CCn3nnc4ccccc43)CC2)cc1	4	-18	3	0.95	3%	1.1
Cc1cc(Oc2ccccc2)nc(-c2ccccc2)n1	8	-8	-7	0.99	2%	0.98
COC(=O)CSc1ccc2c(N)c(C(=O)OC)sc2c1	-2	9	6	1	13%	2.5*
N#Cc1nc(-c2ccco2)oc1N1CCc2ccccc2C1	-7	4	-22	1.1	8%	3.8*
Cc1cc(N2C(=O)C3C4C=CC(C4)C3C2=O)ccc1Br (configuration not stated)	-4	5	-10	0.99	3%	1
COCc1cc(=O)n2c([nH]c3ccccc32)c1C#N	-3	-11	-11	0.99	8%	4.8*
Cc1ccc2[nH]c(-c3ccccc3)cc(=O)c2c1	0	-5	3	1.1	7%	2.2*
c1ccc(Cc2nnc3sc(-c4ccc5c(c4)OCO5)nn23)cc1	2	1	4	1.1	5%	3.5*
CCN(CC)CCNc1nc(-c2ccco2)c2c(c1C#N)CC(C)(C)OC2	-7	-30	-19	1.1	3%	2.3*
CCCCC#Cc1nc(N)c2ncn([C@@H]3O[C@H](C(=O)NCC)[C@@H](O)[C@H]3O)c2n1	2	.	.	.	.	.
CCOC(=O)NC1(NC2CCCCC2)Oc2ccccc2O1	50	-3	33	1	7%	1.1
Cn1c(NCCCO)nc2c(c1=O)C1(CCCCC1)Cc1ccccc1-2	1	2	43	1.1	9%	3.8*
CCCn1c(SCC(=O)NC(=O)NCc2ccco2)n[nH]c1=O	-3	-22	11	1	3%	1
CC(C)OC(=O)CC(=O)c1sc2nc3c(cc2c1N)CN(C)CC3	-6	-8	16	1.1	12%	4.8*
N#Cc1nc(-c2ccco2)oc1N1CCN(C(c2ccccc2)c2ccccc2)CC1	-1	-1	-4	1.1	7%	1.9
Cc1nc2nc(C)c(CCC(=O)Nc3ccc4c(c3)OCO4)c(C)n2n1	-1	1	16	0.99	6%	1.1
CC(=O)c1cccc(S(=O)(=O)N(Cc2cc3cc4c(cc3[nH]c2=O)OCCO4)CC2CCCO2)c1 (configuration not stated)	-10	3	8	1.1	8%	1.4
CCOC(=O)c1[nH]c2cc3c(cc2c1NC(=O)CN1CCc2ccccc2C1)OCO3	-4	-27	-6	1.1	0%	2.3*
CCOC(=O)C1=CN(C)C=C(C(=O)OCC)C1c1ccsc1	0	1	5	1	3%	4.8*
c1ccc(-c2nc3nc4ccccc4nc3n2Cc2ccco2)cc1	-8	-4	-4	1.1	12%	1.5
CC(C)c1cc(NCCCN2CCOCC2)n2c(nc3ccccc32)c1C#N	-2	19	-18	1.1	0%	2.3*
CCCc1cc(=O)oc2cc(OCC(=O)N(C)C)c(Cl)cc12	.	-10	3	1.1	4%	1.4
COc1ccc(OC)c(N2C(=O)CC(Cc3ccc(C)cc3)C2=O)c1 (configuration not stated)	-3	-11	-8	1.1	1%	1.1
SMILES	Hsp90 block	Cdc25B inh	DUSP1 inh	A340 absorber	NADH coupling	Autofluor 339
COc1ccc2[nH]c(=O)c(CN(CCN3CCCC3)C(=O)Nc3ccccc3Cl)cc2c1	-5	-7	11	1	12%	3.2*
CCCCn1c(SCC(=O)Nc2ccc(OC)cc2)nc2ccc(N3CCOCC3)cc2c1=O	0	5	20	0.98	7%	2.4*
CC1CCN(C(=O)CSc2ccc3nnc(-c4ccc(F)cc4)n3n2)CC1	-2	-12	33	1	5%	2.3*
O=C(CSc1nnc(CN2CCOCC2)n1-c1ccccc1)Nc1ccc(Cl)cc1	-2	-24	1	1	7%	1.1
c1csc(-c2nn3c(Cn4cnc5ccccc54)nnc3s2)c1	3	-6	12	1.1	5%	1.2
COC(=O)c1cc2c([nH]c3ccccc32)c(C)n1	-9	-4	25	1	7%	4.8*
O=C1NC2(CCCCC2)Oc2ccccc21	1	-6	9	1	4%	1.1
c1ccc(-c2nc3nonc3c3nc4ccccc4n23)cc1	0	-11	0	1	9%	2.3*
O=C(O)C1(c2cccc(Cl)c2)CCC1	3	-6	-28	0.98	9%	1.1
Cc1cc(C)nc(Nc2nc(C)c3cc4c(cc3n2)OCO4)n1	-3	-11	2	1.1	13%	3.5*
COc1ccc2nc(NC(=O)CN(c3ccc(C)cc3)S(=O)(=O)c3c(C)nn(C)c3C)sc2c1	0	-1	7	1	2%	1.1
CN1CCN(CCCNC(=O)c2cc3c(-c4ccc(Cl)cc4)nn(C)c3s2)CC1	-4	-15	-13	1.1	3%	2.1*
CCOC(=O)Cc1c(C)nc2c(-c3ccccc3)c[nH]n2c1=O	.	-5	10	1.1	6%	2.2*
CCOC(=O)C(CC)Sc1nc2c(cnn2-c2ccccc2)c(=O)[nH]1 (configuration not stated)	-2	-4	8	1	7%	1.2
O=C(Nc1sccc1C(=O)N1CCOCC1)c1cccnc1	-2	-6	13	1.1	8%	1.1
CCC(C)NC(=O)c1c(N)n(/N=C/c2ccccn2)c2nc3ccccc3nc12 (configuration not stated)	-4	-3	-4	1.1	8%	1.9
Cc1c(C(=O)O)cnc2cc(-c3ccc(Cl)cc3)nn12	-3	-12	12	1.1	7%	2.1*
CCOc1ccc(CC(=O)N2CCN(c3ccc(N4CCOCC4)nn3)CC2)cc1OCC	-5	-10	2	1	4%	2.1*
